From PubChem
Shown are actives, neighbours in structure and some others; about 3.4% of the full set was active somewhere.
FBW7 activator = human FBW7 E3 ligase activation, primary screen. AlphaScreen FBW7–phospho-cyclin E peptide binding, activator screen. normalized activity (activation), % at 26.1 µM. Q969H0. 650,000 compounds, 0.13% hits; in the data active = normalized activity above about 1.9%;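 note: purified mutant Fbw7 with reduced substrate affinity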
MITF inh = human MITF inhibition, primary screen; O75030; AlphaScreen MITF homodimerization, bead proximity signal; inhibition, % at 2.6 µM; 650,000 compounds, 0.91% hits; AID 1259374; in the data active = inhibition above about 50%;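 note: 0% = vehicle wells with protein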
Target sequence (O75030 whole entry, looked up): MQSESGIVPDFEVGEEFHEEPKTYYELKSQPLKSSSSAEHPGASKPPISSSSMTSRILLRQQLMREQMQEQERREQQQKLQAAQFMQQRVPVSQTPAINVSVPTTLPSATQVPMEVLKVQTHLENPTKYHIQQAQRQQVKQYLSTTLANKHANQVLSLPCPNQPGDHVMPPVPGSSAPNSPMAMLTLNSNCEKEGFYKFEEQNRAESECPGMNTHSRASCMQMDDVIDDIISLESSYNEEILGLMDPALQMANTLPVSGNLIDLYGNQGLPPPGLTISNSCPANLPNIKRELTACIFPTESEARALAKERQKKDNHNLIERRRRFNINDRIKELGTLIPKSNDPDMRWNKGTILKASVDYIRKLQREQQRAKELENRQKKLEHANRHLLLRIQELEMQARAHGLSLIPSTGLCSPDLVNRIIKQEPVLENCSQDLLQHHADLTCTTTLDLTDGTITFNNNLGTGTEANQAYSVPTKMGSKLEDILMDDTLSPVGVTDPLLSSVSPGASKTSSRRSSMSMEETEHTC
GPR151 ag = human GPR151 activation; AID 1508602; PathHunter beta-arrestin GPR151 cells, luminescence; 650,000 compounds, 1% hits; activation, % at 11.2 µM; in the data active = activation above about 4.9%;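 note: 0% = median of compound wells and 100% = cells with positive control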
TEAD-YAP inh = TEAD-YAP interaction inhibition; HEK-TIYL cells, TEAD-Gal4/YAP UAS-luciferase luminescence; inhibition, % at 9.12 µM; 640,000 compounds, 1.4% hits; AID 1259422; in the data active = inhibition above about 32%;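 note: 0% = median of test compound wells and 100% = reference inhibitor wells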
* marks the source's active call; other numbers are inactive results.

SMILES | FBW7 activator | MITF inh | GPR151 ag | TEAD-YAP inh
c1ccc(CNc2ccnc3c(-c4ccc5c(c4)OCO5)cnn23)nc1 | 1.9* | 6 | -1 | 2
Cc1cccc(NC(=O)CSc2nc3cc4c(cc3cc2C#N)OCCO4)c1 | 0 | 3 | 0 | 57*
COC(=O)C1CCN(C(=O)/C=C/c2ccccc2[N+](=O)[O-])CC1 | 0 | 9 | 3 | 0
CCN(CC(=O)NCc1cccs1)C(=O)/C=C/c1cccs1 | 0 | -12 | 1 | -7
Cc1cccc(C(C)(C)C)c1OCCOCCN1CCOCC1 | 0 | 30 | 3 | -3
CCOc1ccc(/C=C/c2nc3ccccc3c(=O)o2)cc1 | 0 | -3 | -8 | 83*
OCCCNc1ccc2ncc(-c3ccc(OC(F)(F)F)cc3)n2n1 | 0 | 14 | -1 | 0
COc1ccc(Nc2cc(N3CCCC3)c3noc4c3c2C(=O)c2ccccc2-4)cc1 | 0 | 2 | -1 | -10
CCOC(=O)Cn1c(C)cc(=O)c2cccc(C)c21 | 0 | 6 | 2 | 2
CCOC(=O)C1=C(c2ccccc2)N=c2s/c(=C\c3ccc4c(c3)OCO4)c(=O)n2C1c1cc(C(C)C)c(OC)cc1C (stereo not drawn) | 2.7* | 18 | -1 | -3
O=C(O)c1ccc(C2Nc3ccc([N+](=O)[O-])cc3C3C=CCC32)cc1 (stereo not drawn) | -2 | 76* | 0 | -11
Cc1cc(C)cc(-n2c(C)cc(/C=C3/SC(=Nc4ccc(Br)cc4)NC3=O)c2C)c1 | 0 | -3 | 2 | 8
COCCCNc1nccn2c(-c3cccc(NC(C)=O)c3)cnc12 | 0 | 17 | -5 | 90*
Cc1cc(Nc2ccc3c(c2)OCO3)nc(-n2nc(C)cc2C)n1 | 0 | -5 | -1 | 61*
CCOc1ccc(N(CC)S(=O)(=O)c2cccc3cccnc23)cc1 | 0 | 6 | -1 | 53*
O=c1cnnc(N/N=C/c2c(O)ccc3ccccc23)[nH]1 | 0 | 117* | -2 | 88*
O=C1CCCC2=C1C(c1cccs1)c1c(n[nH]c1-c1ccc([N+](=O)[O-])cc1)N2 (stereo not drawn) | 0 | -1 | 0 | 42*
O=C(O)C1C2CC=CC2c2cc(Cl)cc3c2N1CC1CC=CC31 (stereo not drawn) | 2.7* | -3 | -1 | -1
c1cc(-n2cnc3c(NC4CC4)nc(NCCN4CCOCC4)nc32)cs1 | 0 | 14 | 1 | 41*
CN(C)S(=O)(=O)Nc1ccc(N2CCC(NCCc3ccncc3)CC2)cc1 | 0 | 7 | 0 | 2
O=C(COc1ccccc1Br)NCc1ccccc1 | 0 | -17 | 2 | -17
Cc1cc(C)c2cc(C#N)c(N3CCCN(C(=O)CCC(=O)O)CC3)nc2c1 | 0 | 6 | 1 | -7
COc1cc(OC)c(OC)cc1/C=N/Nc1ccccn1 | 0 | 5 | -1 | 15
CC(=O)Nc1ccc(NC(=O)CCCOc2ccccc2)cc1 | 0 | 2 | 1 | -7
Cc1ccc(C(=O)NC(C)C(c2cccs2)N2CCOCC2)cc1 (stereo not drawn) | 0 | -15 | 1 | 1
SMILES | FBW7 activator | MITF inh | GPR151 ag | TEAD-YAP inh
c1ccc(Nc2nccn3c(-c4ccoc4)cnc23)cc1 | 0 | 0 | -5 | 66*
CCS(=O)(=O)N1CCN(Cc2cc(Br)ccc2O)CC1 | 0 | 54* | 0 | 1
CCN(CC)c1nc(NCCc2ccc(O)cc2)nc(N2CCN(c3ccccn3)CC2)n1 | 0 | 0 | 0 | -2
CC1CCN(C(=O)CSc2nnc(-c3ccc(NS(C)(=O)=O)cc3)o2)CC1 | 0 | -10 | -1 | -6
CCOC(=O)CSC1=C(C#N)C(c2ccc(C)cc2)CC(=O)N1 (stereo not drawn) | 0 | 9 | -1 | 1
CCN(CC)Cc1c(O)ccc2c([N+](=O)[O-])c(C)n(-c3ccc(OC)cc3)c12 | 0 | -7 | -1 | 37*
O=C(Oc1cccc(NC(=O)c2ccccc2Cl)c1)c1ccc2c(c1)OCO2 | 0 | -9 | 2 | 60*
c1csc(CCNc2ncnc3sc4c(c23)CCC4)c1 | 0 | 21 | 2 | 37*
Cc1cc(C)nc(NC(c2ccco2)c2ccc3cccnc3c2O)n1 (stereo not drawn) | 0 | 11 | -1 | -32
O=C1c2cccnc2C(=O)N1Cc1ccc(S(=O)(=O)Nc2cccnc2)s1 | 0 | 22 | -1 | -3
COc1c(C)cc(C(=O)C2CCCN(S(=O)(=O)c3ccsc3)C2)cc1C (stereo not drawn) | 0 | 3 | 1 | 44*
COc1cc(Nc2nc(C)cc(Nc3ccccc3)n2)cc(OC)c1OC | 0 | 5 | 3 | 46*
c1cn2c(-c3ccoc3)cnc2c(Nc2ccc3[nH]ccc3c2)n1 | 0 | -3 | -3 | 81*
O=C(Nc1ccc(-c2ccc(N3CCCCC3)nn2)cc1)c1cccs1 | 7.4* | 6 | 0 | -17
Oc1ccc(/C=N/NC(=S)Nc2cccnc2)cc1 | 0 | 12 | -1 | 65*
COc1ccccc1/C=C/C(=O)c1c(C)cc(C)[nH]c1=O | 0 | -2 | -1 | 37*
COc1cc(N2C(=O)NC(=O)/C(=C\c3ccc(N(C)C)cc3)C2=O)cc(OC)c1OC | 2.5* | 2 | 0 | 2
O=C(O)c1cccc(NC(=S)N/N=C/c2cccc(O)c2)c1 | 0 | 8 | 1 | 15
c1ccc(-c2nc3c4ccccc4nc(N4CCOCC4)n3n2)cc1 | 1 | -4 | 1 | 0
COc1ccccc1OC(=O)c1cc([N+](=O)[O-])ccc1Cl | 0 | -10 | 0 | -3
O=S(=O)(Nc1ccc(Cl)cn1)c1cccs1 | 0 | 16 | 3 | 1
Cc1ccc(-c2ccc3c(c2)CC(CNC(=O)Cc2nc(-c4ccccc4)n[nH]2)O3)nc1 (stereo not drawn) | 0 | 7 | 1 | 1
NC1=NC(=O)/C(=C/c2ccc(-c3cccc(C(=O)O)c3)o2)S1 | 0 | 3 | 0 | 70*
CC1CCN(C(=S)c2ccc(N(C)C)cc2)CC1 | 0 | 0 | 0 | -22
Cc1cc(C)c(NC(=O)NC(=O)c2cccc(C(F)(F)F)c2)c(C)n1 | 0 | 16 | 0 | 7
SMILES | FBW7 activator | MITF inh | GPR151 ag | TEAD-YAP inh
COc1ccc(-c2nc(NCCCN3CCCC3=O)c3ncn(-c4ccccc4)c3n2)cn1 | 0 | -1 | 3 | 55*
Cc1cccc2cc(CN(CCc3ccccc3)C(=O)c3ccncc3)c3nnnn3c12 | 1 | 12 | -1 | -2
CCc1ccc(-c2cn3nc(C)c(C)nc3n2)cc1 | 0 | -1 | -7 | 92*
Nc1nc(Nc2ccc3c(c2)OCO3)cc(Nc2nccc3ccccc23)n1 | 0 | 10 | -1 | 36*
Cc1ccc(/C=C2/SC(=S)N(c3ccc(CC(=O)O)cc3)C2=O)o1 | 0 | 59* | 1 | -5
CCCN1C(=O)/C(=C2/C(=O)N(CCC)c3ccccc32)SC1=S | 0 | -2 | 1 | -14
